Source: PubChem BioAssay (Tox21)
Inconclusive results are not listed. A number with no mark means an inactive call. The source made the active and inactive calls. Calls come from the whole dose curve; as a rule, active = well fitted cell-killing curve with a large enough effect in the repeat runs; inconclusive = weak or mixed curves, or effect the other way; inactive = flat fitted curve, though single readings scatter.

Assay: qHTS assay to identify small molecule agonists of the estrogen receptor beta (ER-beta) signaling pathway - cell viability counter screen (AID 1259380); note: nearly all actives have a fitted effect of over 30% in size
Settings: ER-beta-bla HEK293T viability, CellTiter-Glo luminescence, 16 h; series mostly up to 92.4 µM; activity change, negative = cytotoxicity: at the top concentration
Text: National Center for Advancing Translational Sciences [NCATS]
NIH Chemical Genomics Center [NCGC]
U.S. Environmental Protection Agency [EPA]
National Institutes of Environmental Health Sciences [NIEHS]
National Toxicology Program [NTP]
U.S. Food and Drug Administration [FDA]
Estrogen receptor (ER), a nuclear hormone receptor, plays an important role in development, metabolic homeostasis and reproduction. Two subtypes of ER, ER-alpha and ER-beta, have similar expression patterns with some uniqueness in both types. Endocrine disrupting chemicals (EDCs) and their interactions with steroid hormone receptors like ER causes disruption of normal endocrine function. To identify the compounds that activate ER signaling, an ER beta-UAS-bla GripTite cell line (Life Technologies, Madison, WI, USA) containing a beta-lactamase reporter gene under the control of an UAS response element was used to screen Tox21 10K compound library. The cytotoxicity of the Tox21 compound library against the ER-beta-bla cell line was tested in parallel by measuring the cell viability using CellTiter-Glo assay in the same wells.
Tox21 Assay Protocol Summary:
ER-beta-UAS-bla HEK293T cells were dispensed at 2,000 cells/5 uL of assay medium containing 2% charcoal stripped FBS per well into black wall/clear-bottom 1536-well plates using a Multidrop Combi (ThermoFisher Scientific, Waltham, MA) dispenser. After the assay plates were incubated at a 37C and 5% CO2 for 6 hr, 23 nL of compounds dissolved in DMSO, positive controls or DMSO only was transferred to the assay plate by a Pintool station (Kalypsys, San Diego, CA). The plates were incubated at 37C and 5% CO2 for 16 hr. Then 1 uL of LiveBLAzerTM B/G FRET substrate was added using a BioRAPTR FRD (Flying Reagent Dispenser, Aurora Discovery, San Diego, CA) and then the plates were incubated at room temperature for 2 hours, and fluorescence intensity was measured by an Envision plate reader (PerkinElmer, Shelton, CT). For cell viability readout that measures cytotoxicity, 4 uL/well of CellTiter-Glo reagent was added into the assay plates using a FRD. After 30 min incubation at room temperature, the luminescence intensity in the plates was measured using a ViewLux (PerkinElmer) plate reader.
% is set by controls: 0 for no effect and ±100 for the full control effect; potency is the fitted concentration of half-maximal effect.

**Q.** Which “activity change, negative = cytotoxicity” value does the source give for `Nc1cc2c3c(c1)C(c1ccccc1)=N[C@@H](NC(=O)c1cccnc1)C(=O)N3CC2` here?
**A.** Its value is 2.16%.

**Q.** With `CC1=C(C(=O)Nc2ccccc2)S(=O)(=O)CCO1` as the compound, how does the “activity change, negative = cytotoxicity” value read?
**A.** Its value is 1.35%.

**Q.** For `CC1=C(C(=O)O)N2C(=O)[C@@H](N)[C@H]2SC1`, which activity change, negative = cytotoxicity is on record?
**A.** The activity change, negative = cytotoxicity was 7.09% [at 19 µM].

**Q.** With `OC(Cn1cncn1)(c1ccc(F)cc1)c1ccccc1F` (stereo not given) as the compound, how does the “activity change, negative = cytotoxicity” value read?
**A.** The value was -10.7%.

**Q.** Which “activity change, negative = cytotoxicity” value does the source give for `CC1CCCCC1NC(=O)Nc1ccccc1` (stereo not given) here?
**A.** Its value is -7.53%.

**Q.** With `CCOC(=O)NC(=S)Nc1ccccc1NC(=S)NC(=O)OCC` as the compound, how does the “activity change, negative = cytotoxicity” value read?
**A.** Its value is -5.28%.

**Q.** For `CCN(Cc1ccc(Cl)nc1)/C(=C/[N+](=O)[O-])NC`, which “activity change, negative = cytotoxicity” value is on record?
**A.** The value was 1.31% [at 42.5 µM].

**Q.** With `C(CCOCC1CO1)COCC1CO1` (stereo not given) as the compound, how does the “activity change, negative = cytotoxicity” value read?
**A.** The value was 4.18%.

**Q.** For `CC(Cl)(Cl)[N+](=O)[O-]`, which “activity change, negative = cytotoxicity” value is on record?
**A.** The value was 3.05%.

**Q.** For `CCOP(=S)(OCC)Oc1nc(Cl)n(C(C)C)n1`, which “activity change, negative = cytotoxicity” value is on record?
**A.** The value was 1.87%.

**Q.** Which “activity change, negative = cytotoxicity” value does the source give for `CSc1ccc(C(=O)C(C)(C)N2CCOCC2)cc1` here?
**A.** Its value is 3.6%.

**Q.** For `CCS(=O)(=O)C(C)(C)S(=O)(=O)CC`, which “activity change, negative = cytotoxicity” value is on record?
**A.** The value was 7.1% [at 42.5 µM].

**Q.** With `O=[N+]([O-])c1cccc2c([N+](=O)[O-])cccc12` as the compound, how does the Potency read?
**A.** The Potency was 10.9 µM (active).

**Q.** Which “activity change, negative = cytotoxicity” value does the source give for `CCN(CC)C(C)C(=O)c1ccccc1` (stereo not given) here?
**A.** Its value is 4.72% [at 42.5 µM].

**Q.** For `O=[N+]([O-])c1ccc2c3c(cccc13)CC2`, which “activity change, negative = cytotoxicity” value is on record?
**A.** The value was -7.65%.

**Q.** With `C1CCC(C2CCCCC2)CC1` as the compound, how does the Potency read?
**A.** Its Potency is 38.6 µM (active).

**Q.** For `CC(C=O)Cc1ccc2c(c1)OCO2` (stereo not given), which “activity change, negative = cytotoxicity” value is on record?
**A.** The value was -0.278%.

**Q.** For `O=C1OC(=O)C2C1C1(Cl)C(Cl)=C(Cl)C2(Cl)C1(Cl)Cl` (stereo not given), which “activity change, negative = cytotoxicity” value is on record?
**A.** The value was -0.111%.

**Q.** Which “activity change, negative = cytotoxicity” value does the source give for `CCCCN(CCCCO)N=O` here?
**A.** Its value is 7.34%.

**Q.** With `COC(=O)COc1ccc(Cl)cc1Cl` as the compound, how does the “activity change, negative = cytotoxicity” value read?
**A.** Its value is 2.43%.

**Q.** Which “activity change, negative = cytotoxicity” value does the source give for `O=C(Oc1ccc(Br)cc1)N1CCN2CCC1CC2` here?
**A.** The value was -1.07%.

**Q.** With `C[C@H]1CCC[C@H](O)CCCCCc2cc(O)cc(O)c2C(=O)O1` as the compound, how does the “activity change, negative = cytotoxicity” value read?
**A.** Its value is -7.19%.

**Q.** Which “activity change, negative = cytotoxicity” value does the source give for `Cc1cc(C)nc(Nc2ccccc2)n1` here?
**A.** Its value is 1.3%.

**Q.** For `OC(c1ccccc1)(c1ccccc1)C1CCNCC1`, which “activity change, negative = cytotoxicity” value is on record?
**A.** The value was -3.71% [at 42.5 µM].

**Q.** With `CC(COc1ccc(Oc2ccccc2)cc1)Oc1ccccn1` (stereo not given) as the compound, how does the “activity change, negative = cytotoxicity” value read?
**A.** The value was 15%.

**Q.** Which “activity change, negative = cytotoxicity” value does the source give for `O=[N+]([O-])c1cccc2cccnc12` here?
**A.** Its value is -1.75%.

**Q.** Which Potency does the source give for `CCOC(=O)/C=C(C)/C=C/C[C@@H](C)CCCC(C)C` here?
**A.** The Potency was 43.3 µM (active).

**Q.** With `CC(C)CC#N` as the compound, how does the “activity change, negative = cytotoxicity” value read?
**A.** The value was 10.6%.

**Q.** With `CNC(=O)Oc1c(C(C)(C)C)cc(C)cc1C(C)(C)C` as the compound, how does the “activity change, negative = cytotoxicity” value read?
**A.** Its value is 0.519%.

**Q.** Which “activity change, negative = cytotoxicity” value does the source give for `CN1CCC(O)(c2ccc(F)cc2)C(C(=O)c2ccc(F)cc2)C1` (stereo not given) here?
**A.** Its value is 3.65% [at 42.5 µM].

**Q.** With `CN(C)CCc1ccc(O)cc1` as the compound, how does the “activity change, negative = cytotoxicity” value read?
**A.** Its value is 10.7% [at 42.5 µM].

**Q.** For `N#CCCC#N`, which “activity change, negative = cytotoxicity” value is on record?
**A.** The value was -3.37%.

**Q.** With `O=CNC(N1CCN(C(NC=O)C(Cl)(Cl)Cl)CC1)C(Cl)(Cl)Cl` (stereo not given) as the compound, how does the “activity change, negative = cytotoxicity” value read?
**A.** The value was -2.99%.

**Q.** For `OCCSCSCCO`, which “activity change, negative = cytotoxicity” value is on record?
**A.** The value was 0.468%.

**Q.** With `COC(C)(C)C` as the compound, how does the “activity change, negative = cytotoxicity” value read?
**A.** Its value is 4.79%.

**Q.** For `CC1CCC(=O)O1` (stereo not given), which “activity change, negative = cytotoxicity” value is on record?
**A.** The value was 4.04%.

**Q.** With `CC(C1CC1)C(O)(Cn1cncn1)c1ccc(Cl)cc1` (stereo not given) as the compound, how does the “activity change, negative = cytotoxicity” value read?
**A.** The value was -14%.

**Q.** With `NC(=O)c1cc([N+](=O)[O-])cc([N+](=O)[O-])c1` as the compound, how does the “activity change, negative = cytotoxicity” value read?
**A.** The value was -7.01% [at 42.5 µM].

**Q.** For `O=C(NCO)NCO`, which “activity change, negative = cytotoxicity” value is on record?
**A.** The value was 10.2%.

**Q.** For `CCOC(=O)CP(=O)(OCC)OCC`, which “activity change, negative = cytotoxicity” value is on record?
**A.** The value was 3.83%.
